# Experimental data published in the supplement of paper PMC12669032.
# A number with no mark means an inactive call.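 The calls were made as follows: active = AUC reduced over 20% with Padj below 0.05 in at least 2 of 3 replicates; inactive = otherwise.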
# Columns and labels:
# Assay in all cases: growth AUC relative to DMSO control (median of replicates) (fraction); higher = more growth (less inhibition), active = hit call of the paper
# Details in all cases: 20 µM; 24 h
# Coprococcus comes = test system: Coprococcus comes
# How it was run: (§1)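 Three biological replicates, each grown on a separate day, were combined as a median for every value. In each, a gut bacterial monoculture in mGAM started at OD600 0.05 and grew anaerobically at 37 °C with 20 µM compound (1% DMSO), with OD600 read hourly over 24 h. Area under the growth curve was normalised against the plate median of solvent-only wells, or against row and column medians on the industrial chemical plate, after the minimum OD was set to 0.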
# Escherichia coli ED1a = test system: Escherichia coli ED1a
# How it was run: as §1
# Escherichia coli IAI1 = test system: Escherichia coli IAI1
# How it was run: as §1
# Eubacterium rectale = test system: Eubacterium rectale
# How it was run: as §1
# [1] = test system: Fusobacterium nucleatum subsp. animalis
# How it was run: as §1
# Lactobacillus gasseri = test system: Lactobacillus gasseri
# How it was run: as §1
# Lactobacillus paracasei = test system: Lactobacillus paracasei
# How it was run: as §1
# Odoribacter splanchnicus = test system: Odoribacter splanchnicus
# How it was run: as §1
# [2] = test system: Parabacteroides distasonis
# How it was run: as §1
# Parabacteroides merdae = test system: Parabacteroides merdae
# How it was run: as §1
# Roseburia intestinalis = test system: Roseburia intestinalis
# How it was run: as §1
# Streptococcus salivarius = test system: Streptococcus salivarius
# How it was run: as §1
Compound,growth AUC (Coprococcus comes),growth AUC (Escherichia coli ED1a),growth AUC (Escherichia coli IAI1),growth AUC (Eubacterium rectale),growth AUC [1],growth AUC (Lactobacillus gasseri),growth AUC (Lactobacillus paracasei),growth AUC (Odoribacter splanchnicus),growth AUC [2],growth AUC (Parabacteroides merdae),growth AUC (Roseburia intestinalis),growth AUC (Streptococcus salivarius)
CC(C)(C)[C@@H](O)[C@H](Oc1ccc(Cl)cc1)n1cncn1,0.974,0.977,0.999,1.08,1.05,1.08,1.09,0.833,0.972,1.01,1.08,1.04
CN/C(=N\[N+](=O)[O-])NCc1cnc(Cl)s1,1.01,1.02,1,1.07,1.09,0.959,1,1.02,0.965,0.975,1.05,1
Nc1ccc(Cl)cc1Cl,1.03,1.01,1,1.01,1.11,1.02,0.976,1.1,1.02,1.01,1.02,1.03
CC(C)=CC1C(C(=O)OCN2C(=O)C3=C(CCCC3)C2=O)C1(C)C (stereo not given),0.953,0.995,0.97,0.938,0.85,0.993,0.918,0.963,0.935,0.972,0.988,1.01
CNC(=O)Oc1cc(C)cc(C(C)C)c1,1.01,0.959,0.957,1.04,0.907,0.889,0.974,1.11,0.979,0.992,1.06,0.935
CC(C)CC(C)c1sccc1NC(=O)c1cn(C)nc1C(F)(F)F (stereo not given),0.984,0.998,0.946,1.01,1.04,0.945,1.02,0.782,0.856,0.977,0.998,0.984
N#Cc1cc(Br)c(O)c(Br)c1,0.996,0.907,0.773 (active),1.28,0.864,0.903,0.988,1.1,0.915,0.94,0.953,0.959
CCOP(=S)(OCC)SCSC(C)(C)C,0.996,1,1.01,1.22,0.902,0.909,1.03,1.06,0.955,1,0.951,0.996
CON(C)C(=O)Nc1ccc(Cl)c(Cl)c1,1,1.02,0.977,0.95,0.936,1.01,0.996,0.981,1.01,1,0.925,0.945
CCCCNC(=O)n1c(NC(=O)OC)nc2ccccc21,1.04,1.04,0.977,0.917,0.976,1.01,0.997,1.04,0.945,0.965,0.985,0.999
CNC(=O)CSP(=S)(OC)OC,1.01,0.977,0.959,1.06,0.957,0.911,0.962,0.954,0.9,0.979,0.982,0.968
COC(=O)c1ccccc1S(=O)(=O)NC(=O)N(C)c1nc(C)nc(OC)n1,1.01,0.982,0.978,0.968,1,1.06,0.992,1.01,0.98,1,0.998,1.01
CCOCCN(C(=O)CCl)C(=C(C)C)c1ccccc1,0.999,0.98,0.976,0.982,0.986,0.935,1.01,0.978,0.955,1,1.03,0.993
CCNc1nc(NC(C)C(C)C)nc(SC)n1 (stereo not given),0.977,0.979,0.991,0.89,0.997,1.06,0.81,0.954,1.04,0.992,1.04,0.97
Cc1cccc2sc3nncn3c12,0.98,0.987,0.977,0.939,0.988,1.05,0.957,1.03,0.991,1,0.976,1.02
CC(C)(C)N(NC(=O)c1ccc(Cl)cc1)C(=O)c1ccccc1,0.995,1.01,1.01,1,0.913,1.09,1.1,0.988,0.96,0.97,1.08,0.987
O=C1CCc2cccc3c2N1CC3,1.03,1,0.966,1.06,1.08,0.889,0.983,1.04,1.03,0.971,0.989,0.941
CCCSP(=O)(OCC)SCCC,1.03,1.02,0.987,1.07,0.995,0.902,0.96,0.986,0.976,1.01,1,0.984
COc1cc(OC)nc(Sc2cccc(Cl)c2C(=O)O)n1,1.02,0.981,0.977,1.04,0.941,0.897,0.971,0.985,0.906,0.975,0.984,0.973
Cc1cc(C2CC2)nc(Nc2ccccc2)n1,1.04,0.984,0.962,1.05,1.03,0.982,0.969,1.04,1.01,0.894,0.947,1.03
CCCN(CCCl)c1c([N+](=O)[O-])cc(C(F)(F)F)cc1[N+](=O)[O-],0.914,0.983,0.987,0.942,1.05,0.875,1.06,1.13,0.962,0.955,0.989,0.928
CC(C)=CC1C(C(=O)OC(C#N)c2cccc(Oc3ccccc3)c2)C1(C)C (mixture of isomers),0.983,1,0.967,0.965,0.921,0.921,1.23,1.01,1,1,0.893,0.988
COP(=O)(OC)O/C(=C\Cl)c1ccc(Cl)cc1Cl,1.06,1.01,1,1.09,1.09,0.97,1.02,1.02,0.957,1.01,1.03,1
COc1nc(C)nc(NC(=O)NS(=O)(=O)c2ccccc2CCC(F)(F)F)n1,0.967,0.997,0.976,0.954,0.992,1.06,1,0.962,1.01,1,0.98,0.989
CCc1cccc(CC)c1N(COC)C(=O)CCl,0.976,0.96,0.975,0.993,1.05,0.948,1.01,1.04,0.993,0.978,0.988,0.981
